Source: PubChem BioAssay
Inconclusive results are not listed. Activity calls are given as the source filed them.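 How the source made its calls, unless noted: active means inhibition above the screen-wide mean plus 3 SD, about 51%; inactive means the rest.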

Columns and labels:
[1] = yeast TOR pathway RPL19A-GFP modulators, primary screen, cell-based, S. cerevisiae, multiplex flow cytometry (AID 1862; in the data active means percent of DMSO control GFP below about 86%;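 further: lower values mimic rapamycin by blocking the RPL19A rise seen in DMSO cells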); conditions: S. cerevisiae RPL19A-GFP strain, flow cytometry fluorescence, 3 h; at 10 µM; stronger effect = lower value
[2] = modulators of MEP2-GFP levels in yeast, primary screen, S. cerevisiae, multiplex flow cytometry (AID 1867;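 active means GFP response, as percent of the DMSO control, above the screen-wide mean plus 3 SD, about 139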;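 further: median GFP channel fluorescence of barcode-gated MEP2-GFP cells measured by flow cytometry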); conditions: S. cerevisiae MEP2-GFP strain, 3 h, at 10 µM, stronger effect = higher value, 100% means same as DMSO wells
[3] = modulators of CIT2-GFP expression in yeast, primary screen, S. cerevisiae, GFP fusion, multiplex flow cytometry (AID 1870;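 active means percent response above a set limit, the screen-wide mean plus 3 SD, cut at about 130% in these data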;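 further: barcoded CIT2-GFP strain pooled with four other GFP strains with rapamycin as positive control; median GFP fluorescence per well over plate mean of DMSO wells so 100% = DMSO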); conditions: 3 h, at 10 µM, stronger effect = higher value
[4] = modulators of LAP4-GFP expression in yeast, primary screen, S. cerevisiae, multiplex flow cytometry (AID 1873;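 active means GFP signal, as percent of the solvent control, above the screen mean plus 3 SD, about 149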); conditions: 3 h, at 10 µM, stronger effect = higher value
[5] = modulators of AGP1-GFP expression in yeast TOR pathway, primary screen, cell-based, multiplex flow cytometry, S. cerevisiae (AID 1887;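 active means GFP signal above the screen-wide mean plus 3 SD, that is over about 124.5% of the solvent control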;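 further: AGP1-GFP fusion strain of S. cerevisiae within a five-strain barcoded multiplex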); conditions: 3 h, at 10 µM, stronger effect = higher value
[6] = inhibitors of CD8+ T cell-vesicle binding, pilot screen, LFA-1/ICAM-1 modulator project, MLPCN validation set, flow cytometry (AID 2523;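 active means response below a set limit, under 55% cells CD8-positive and vesicle-bound, and CD8 cells' 90th-percentile brightness under 279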;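 on vesicle binding response: mean PE anti-B7-1 fluorescence of CD8+ cells relative to row control; 100% = QL9-loaded vesicles with DMSO vehicle in the same plate row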); conditions: 2C mouse CD8+ T cells, at 7 µM, stronger effect = lower value; double positive events: measured here: CD8+/vesicle+ event percentage
[7] = biological target: Integrin beta-1 (Homo sapiens) + Integrin alpha-4 (Homo sapiens) (UniProt P13612+P05556); test: inhibition of HUTS-21 binding to VLA-4, pilot screen, VLA-4 allosteric modulator project, U937 cells, HUTS-21 mAb, flow cytometry, validation set (AID 2674;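 active means inhibition above 50%, about 3 SD of the validation set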;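 further: antibody binding induced by the VLA-4 ligand LDV present at three times its Kd; 0% = LDV ligand with antibody and no compound and 100% = antibody without LDV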); conditions: HUTS-21 LIBS mAb binding, at 6.7 µM, stronger effect = higher value, binding induced by LDV ligand
Sequence of Integrin beta-1 (Homo sapiens) + Integrin alpha-4 (Homo sapiens) (P05556 whole entry, looked up): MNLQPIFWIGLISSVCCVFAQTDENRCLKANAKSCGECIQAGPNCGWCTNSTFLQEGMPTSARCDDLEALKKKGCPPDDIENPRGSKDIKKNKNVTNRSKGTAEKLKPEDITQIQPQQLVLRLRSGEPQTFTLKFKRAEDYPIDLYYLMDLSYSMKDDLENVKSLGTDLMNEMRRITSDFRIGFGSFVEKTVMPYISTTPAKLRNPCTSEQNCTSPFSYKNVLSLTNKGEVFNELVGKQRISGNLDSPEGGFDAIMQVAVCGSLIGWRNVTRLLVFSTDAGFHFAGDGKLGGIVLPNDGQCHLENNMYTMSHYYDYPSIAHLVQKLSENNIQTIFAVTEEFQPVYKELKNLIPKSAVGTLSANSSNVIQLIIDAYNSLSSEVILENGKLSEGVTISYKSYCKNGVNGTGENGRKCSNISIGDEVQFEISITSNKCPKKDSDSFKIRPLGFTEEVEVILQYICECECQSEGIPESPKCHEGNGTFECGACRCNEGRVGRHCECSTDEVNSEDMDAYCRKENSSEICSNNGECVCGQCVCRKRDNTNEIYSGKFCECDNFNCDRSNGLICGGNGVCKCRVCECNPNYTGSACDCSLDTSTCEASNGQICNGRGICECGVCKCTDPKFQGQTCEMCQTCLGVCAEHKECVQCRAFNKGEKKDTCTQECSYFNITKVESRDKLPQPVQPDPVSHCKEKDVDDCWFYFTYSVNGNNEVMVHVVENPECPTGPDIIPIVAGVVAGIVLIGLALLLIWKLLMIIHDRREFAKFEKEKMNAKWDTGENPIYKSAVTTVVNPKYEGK
Sequence of Integrin beta-1 (Homo sapiens) + Integrin alpha-4 (Homo sapiens) (P13612 whole entry, looked up): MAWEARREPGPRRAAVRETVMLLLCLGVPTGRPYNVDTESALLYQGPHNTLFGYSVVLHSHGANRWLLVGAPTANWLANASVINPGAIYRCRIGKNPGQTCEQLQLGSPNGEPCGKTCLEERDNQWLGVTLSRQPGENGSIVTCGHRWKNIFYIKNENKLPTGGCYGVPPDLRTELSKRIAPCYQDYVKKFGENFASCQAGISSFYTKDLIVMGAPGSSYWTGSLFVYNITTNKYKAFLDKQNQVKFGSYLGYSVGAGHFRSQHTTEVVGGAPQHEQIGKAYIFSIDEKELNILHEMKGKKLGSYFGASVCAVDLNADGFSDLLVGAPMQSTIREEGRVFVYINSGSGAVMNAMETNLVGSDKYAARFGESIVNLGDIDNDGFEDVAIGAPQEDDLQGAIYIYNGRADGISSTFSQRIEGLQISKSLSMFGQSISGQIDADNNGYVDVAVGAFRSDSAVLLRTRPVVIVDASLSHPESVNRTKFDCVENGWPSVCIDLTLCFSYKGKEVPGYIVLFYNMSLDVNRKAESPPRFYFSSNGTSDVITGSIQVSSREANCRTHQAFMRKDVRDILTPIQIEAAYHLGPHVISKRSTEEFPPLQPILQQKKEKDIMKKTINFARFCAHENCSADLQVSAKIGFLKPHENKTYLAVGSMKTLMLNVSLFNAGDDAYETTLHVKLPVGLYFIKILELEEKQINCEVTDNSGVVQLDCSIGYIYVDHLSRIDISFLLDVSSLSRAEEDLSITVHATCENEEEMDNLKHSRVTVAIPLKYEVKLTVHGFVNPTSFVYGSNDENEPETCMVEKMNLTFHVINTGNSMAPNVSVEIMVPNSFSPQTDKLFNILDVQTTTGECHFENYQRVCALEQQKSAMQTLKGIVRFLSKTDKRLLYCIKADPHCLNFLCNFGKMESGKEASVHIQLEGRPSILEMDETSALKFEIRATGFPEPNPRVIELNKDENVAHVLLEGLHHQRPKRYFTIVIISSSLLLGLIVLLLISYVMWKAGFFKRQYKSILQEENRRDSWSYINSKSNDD

[8] = superoxide lowering in aged yeast cells, pilot screen, validation compound set (AID 2706;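 active means superoxide response below 65% of plate, a cut near 3 SD across the whole screen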;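 further: yeast exposed to compound for one week at 30 degrees C before staining; 100% = mean of all compound wells on the same plate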); conditions: S. cerevisiae aging, superoxide DHE fluorescence; at 10 µM; stronger effect = lower value
[9] = biological target: Beta-adrenergic receptor kinase 1 (Homo sapiens) (UniProt P25098); test: GRK2 binders displacing RNA aptamer, biochemical, validation, human GRK2, bead flow cytometry (AID 488806;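 active means aptamer binding inhibition above 30%, about 3 SD of noise from non-fluorescent compounds; inactive means inhibition at or below 30%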); conditions: bead-bound GRK2, FAM-aptamer displacement, at 10 µM, stronger effect = higher value
Sequence of Beta-adrenergic receptor kinase 1 (Homo sapiens) (P25098 whole entry, looked up): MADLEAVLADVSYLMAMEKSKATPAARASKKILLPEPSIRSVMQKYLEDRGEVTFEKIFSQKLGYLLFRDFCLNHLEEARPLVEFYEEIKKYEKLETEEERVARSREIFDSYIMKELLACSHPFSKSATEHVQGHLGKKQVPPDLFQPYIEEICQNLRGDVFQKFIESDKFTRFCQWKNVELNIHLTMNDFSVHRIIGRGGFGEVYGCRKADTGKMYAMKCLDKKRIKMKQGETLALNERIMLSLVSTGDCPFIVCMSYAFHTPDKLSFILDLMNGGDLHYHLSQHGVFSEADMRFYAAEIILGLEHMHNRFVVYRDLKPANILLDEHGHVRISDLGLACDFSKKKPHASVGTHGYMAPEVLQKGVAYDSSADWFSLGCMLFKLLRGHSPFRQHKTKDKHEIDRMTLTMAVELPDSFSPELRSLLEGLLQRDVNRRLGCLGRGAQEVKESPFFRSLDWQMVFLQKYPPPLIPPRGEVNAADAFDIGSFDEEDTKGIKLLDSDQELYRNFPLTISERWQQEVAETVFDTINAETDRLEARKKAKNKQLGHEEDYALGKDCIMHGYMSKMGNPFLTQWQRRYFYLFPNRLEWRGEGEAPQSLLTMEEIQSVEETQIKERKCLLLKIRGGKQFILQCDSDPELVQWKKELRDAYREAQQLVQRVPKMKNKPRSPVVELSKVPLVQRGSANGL

[10] = biological target: Beta-2 adrenergic receptor (Homo sapiens) (UniProt P07550); test: beta2AR agonists driving receptor internalization, pilot screen, cell-based, FAP fluorogen, flow cytometry, validation set (AID 504459;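 active means percent response above 42, roughly 3 SD of non-fluorescent test compounds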;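 further: agonist-driven loss of surface beta2AR via internalization measured by FAP dye flow cytometry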); conditions: Am2.2-beta2AR cells, FAP surface receptor flow cytometry; at 10 µM; stronger effect = higher value
Sequence of Beta-2 adrenergic receptor (Homo sapiens) (P07550 whole entry, looked up): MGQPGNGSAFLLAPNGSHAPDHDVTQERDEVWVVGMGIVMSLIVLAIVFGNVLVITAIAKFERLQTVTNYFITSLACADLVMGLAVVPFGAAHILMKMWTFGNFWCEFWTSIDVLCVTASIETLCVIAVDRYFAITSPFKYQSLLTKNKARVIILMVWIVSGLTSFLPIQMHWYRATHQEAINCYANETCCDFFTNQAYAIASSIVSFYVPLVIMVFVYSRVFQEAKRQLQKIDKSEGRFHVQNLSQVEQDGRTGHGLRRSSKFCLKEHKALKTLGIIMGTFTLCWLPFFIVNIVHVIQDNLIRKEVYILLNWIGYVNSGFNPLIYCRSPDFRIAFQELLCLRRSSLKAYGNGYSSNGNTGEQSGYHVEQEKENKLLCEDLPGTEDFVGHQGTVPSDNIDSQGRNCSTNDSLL

[11] = biological target: AP-2 complex subunit beta (Homo sapiens) (UniProt P63010); test: inhibitors of arrestin peptide binding to AP2, pilot screen, biochemical, validation set, GST-AP2 beads, flow cytometry (AID 504541;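 active means inhibition above 54%, about 3 SD of non-fluorescent compounds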;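 further: AP2 carries R879A mutation and is captured from E. coli lysate; bead-bound FITC arrestin peptide fluorescence measuring arrestin peptide binding to AP2; 0% = DMSO wells and 100% = excess unlabeled arrestin peptide control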); conditions: FITC arrestin peptide, at 10 µM, stronger effect = higher value, AP2 beta2 appendage fragment, R879A mutant
Sequence of AP-2 complex subunit beta (Homo sapiens) (P63010 whole entry, looked up, the tested form may be a part, one chain of several): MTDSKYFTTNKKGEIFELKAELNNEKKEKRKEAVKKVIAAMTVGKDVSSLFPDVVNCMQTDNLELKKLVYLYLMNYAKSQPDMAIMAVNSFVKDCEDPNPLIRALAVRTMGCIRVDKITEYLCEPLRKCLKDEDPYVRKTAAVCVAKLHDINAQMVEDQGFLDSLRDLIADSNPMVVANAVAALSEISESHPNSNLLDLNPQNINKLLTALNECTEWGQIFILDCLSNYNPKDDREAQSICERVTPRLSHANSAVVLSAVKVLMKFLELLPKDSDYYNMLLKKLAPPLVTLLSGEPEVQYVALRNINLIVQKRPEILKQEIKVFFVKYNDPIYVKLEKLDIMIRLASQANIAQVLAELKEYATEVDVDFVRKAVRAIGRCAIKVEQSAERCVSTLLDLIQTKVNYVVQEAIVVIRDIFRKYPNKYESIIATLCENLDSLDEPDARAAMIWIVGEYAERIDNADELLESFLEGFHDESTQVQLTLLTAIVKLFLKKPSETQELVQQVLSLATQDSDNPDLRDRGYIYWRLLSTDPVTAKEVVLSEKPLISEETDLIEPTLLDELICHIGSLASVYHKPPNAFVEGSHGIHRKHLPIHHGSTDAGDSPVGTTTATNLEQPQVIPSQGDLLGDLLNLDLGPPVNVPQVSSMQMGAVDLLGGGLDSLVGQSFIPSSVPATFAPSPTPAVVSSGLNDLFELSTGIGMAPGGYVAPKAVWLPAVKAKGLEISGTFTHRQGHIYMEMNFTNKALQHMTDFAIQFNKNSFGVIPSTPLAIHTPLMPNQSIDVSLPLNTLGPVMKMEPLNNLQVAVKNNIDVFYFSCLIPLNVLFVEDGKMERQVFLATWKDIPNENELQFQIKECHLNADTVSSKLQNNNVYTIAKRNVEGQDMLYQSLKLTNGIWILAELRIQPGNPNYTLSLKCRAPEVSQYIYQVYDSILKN

[12] = yeast V-ATPase proton transport modulators, S. cerevisiae, pHLuorin, HTS validation (AID 504600; in the data active means response above about 15%;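 further: plate controls were DMSO for no effect and reference compound for full effect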); conditions: S. cerevisiae pHLuorin cytosolic pH, at 10 µM, stronger effect = higher value
[13] = tested on: anti-desmoglein-3 scFv antibody binding to human DSG3; test: inhibitors of anti-DSG3 scFv binding to DSG3, pilot screen, biochemical, validation compound set, bead-based, flow cytometry (AID 588368;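 active means binding below the plate cutoff, the plate median minus 3 SD, with a reading above zero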;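 further: signal is the median channel fluorescence of bead-bound GFP antibody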); conditions: Protein G beads, DSG3-Fc, scFv-GFP binding, at 10 µM, stronger effect = lower value
[14] = inhibitors of fungal efflux pumps CDR1, CDR2, MDR1, pilot screen, validation compound set, multiplex, phenotypic (AID 588506;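 active means efflux inhibition above 0.42, the validation set average plus 4 SD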;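 further: Nile Red retained in cells so higher fluorescence means more efflux inhibition; 0 = negative control wells and 1 = enniatin B 25 µM full block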); conditions: S. cerevisiae pump-expressing triplex, Nile Red efflux flow cytometry; at 10 µM; stronger effect = higher value; the pumps come from Candida albicans
[15] = biological target: ATP-binding cassette sub-family B member 6 (Homo sapiens) (UniProt Q9NP58); test: ABCB6 transporter inhibitors, pilot screen, K562-ABCB6 cells, flow cytometry, validation set (AID 588550); conditions: K562-ABCB6 porphyrin accumulation, 1 h, at 10 µM, stronger effect = higher value;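 further: 0% = DMSO wells and 100% = benzethonium chloride 70 µM positive control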
Sequence of ATP-binding cassette sub-family B member 6 (Homo sapiens) (Q9NP58 whole entry, looked up): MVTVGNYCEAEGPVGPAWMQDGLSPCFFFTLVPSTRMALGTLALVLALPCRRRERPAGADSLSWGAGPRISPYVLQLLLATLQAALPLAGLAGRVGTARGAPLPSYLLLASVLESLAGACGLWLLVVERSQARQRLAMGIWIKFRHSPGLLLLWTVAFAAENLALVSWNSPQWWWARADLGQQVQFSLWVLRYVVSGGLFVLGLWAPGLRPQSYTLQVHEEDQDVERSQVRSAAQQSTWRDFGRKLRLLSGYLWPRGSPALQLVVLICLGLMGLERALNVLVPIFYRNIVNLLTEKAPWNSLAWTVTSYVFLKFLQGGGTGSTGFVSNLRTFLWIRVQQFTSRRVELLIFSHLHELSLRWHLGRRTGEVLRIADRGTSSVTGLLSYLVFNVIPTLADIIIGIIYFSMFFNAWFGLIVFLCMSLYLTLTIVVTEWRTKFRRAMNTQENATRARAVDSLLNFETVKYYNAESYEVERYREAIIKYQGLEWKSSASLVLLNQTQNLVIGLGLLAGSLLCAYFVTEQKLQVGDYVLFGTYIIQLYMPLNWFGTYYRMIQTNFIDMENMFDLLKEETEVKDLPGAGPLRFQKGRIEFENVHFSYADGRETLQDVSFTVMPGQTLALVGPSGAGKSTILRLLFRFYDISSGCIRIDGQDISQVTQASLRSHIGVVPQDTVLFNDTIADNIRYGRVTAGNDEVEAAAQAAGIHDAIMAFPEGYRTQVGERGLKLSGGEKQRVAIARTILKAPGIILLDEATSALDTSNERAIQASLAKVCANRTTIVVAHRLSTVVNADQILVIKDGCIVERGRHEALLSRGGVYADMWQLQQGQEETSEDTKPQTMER

[16] = promoters of myeloid differentiation in arrested cells, primary screen, cell-based, GFP/MAC1 double positive, flow cytometry, validation set (AID 588685;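 active means differentiation response of at least 50%, scaled between solvent and reference control, from cells with both markers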;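 further: compound exposure lasts four days before antibody staining and flow analysis; 0% = DMSO wells and 100% = 5 µM fulvestrant positive control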); conditions: ER-HoxA9 marrow cells, stronger effect = higher value, normalized: vehicle 0, fulvestrant 100

Compound	percent of DMSO control GFP [1]	GFP response vs DMSO [2]	percent response of DMSO control [3]	GFP response vs DMSO [4]	GFP response, % of DMSO [5]	double positive events [6] [%]	vesicle binding response [6]	inhibition [7]	superoxide response (% of plate) [8]	aptamer binding inhibition [9]	response [10]	inhibition [11]	response [12]	binding (% of control) [13]	efflux inhibition (fraction of control) [14]	inhibition [15]	differentiation response [16]
CCC(=O)Oc1ccc(C(=O)Nc2ccc([N+](=O)[O-])cc2)cc1	87.8% (inactive)	148% (active)	90% (inactive)	82.5% (inactive)	80.8% (inactive)	61.8	195% (inactive)	-0.33% (inactive)	88.4% (inactive)	5% (inactive)	4.9% (inactive)	15.9% (inactive)	-4.69% (inactive)	100% (inactive)	-0.38 (inactive)	14% (inactive)	-6.55% (inactive)
COc1ccccc1N=CC1=C(O)CC(c2ccccc2)CC1=O (stereo not drawn)	92.6% (inactive)	111% (inactive)	96.6% (inactive)	82.5% (inactive)	88.9% (inactive)	64.4	153% (inactive)	-36.2% (inactive)	95.6% (inactive)	2% (inactive)	1.28% (inactive)	-4.2% (inactive)	4.13% (inactive)	103% (inactive)	-0.24 (inactive)	12% (inactive)	2.46% (inactive)
CCOc1ccc2ccccc2c1C(=O)N[C@@H]1C(=O)N2[C@@H]1SC(C)(C)[C@@H]2C(=O)O	101% (inactive)	112% (inactive)	93.1% (inactive)	85.5% (inactive)	97.5% (inactive)	67.6	994% (inactive)	-3.57% (inactive)	108% (inactive)	2% (inactive)	1.55% (inactive)	17.1% (inactive)	0.05% (inactive)	95.5% (inactive)	0.14 (inactive)	8% (inactive)	11% (inactive)
O=C(CCC(=O)c1cccs1)c1cccs1	99.5% (inactive)	96.3% (inactive)	107% (inactive)	72.6% (inactive)	86.5% (inactive)	60.5	125% (inactive)	-4.52% (inactive)	108% (inactive)	3% (inactive)	-4.9% (inactive)	-11.3% (inactive)	1.04% (inactive)	91.5% (inactive)	-0.1 (inactive)	6% (inactive)	-20% (inactive)
Clc1ccc(CCNc2ncnc3nc[nH]c23)cc1	97.4% (inactive)	108% (inactive)	92% (inactive)	105% (inactive)	99.7% (inactive)	60.8	127% (inactive)	0.94% (inactive)	108% (inactive)	4% (inactive)	-5.61% (inactive)	5.59% (inactive)	-0.06% (inactive)	97.2% (inactive)	0.08 (inactive)	10% (inactive)	-0.8% (inactive)
CCCCCCCCCC(=O)OCC(O)CO (stereo not drawn)	105% (inactive)	105% (inactive)	102% (inactive)	103% (inactive)	93.4% (inactive)	65.4	163% (inactive)	-10.8% (inactive)	116% (inactive)	4% (inactive)	-2% (inactive)	59.4% (active)	-4.17% (inactive)	96.3% (inactive)	0.18 (inactive)	5% (inactive)	9.04% (inactive)
CCCc1cc(=O)[nH]c(=S)[nH]1	99.1% (inactive)	101% (inactive)	96.5% (inactive)	103% (inactive)	107% (inactive)	61.7	144% (inactive)	-2.43% (inactive)	86.8% (inactive)	0% (inactive)	-3.16% (inactive)	-5.08% (inactive)	12.1% (inactive)	101% (inactive)	0.44 (active)	-3% (inactive)	-1.65% (inactive)
COc1ccc(OC)c(S(=O)(=O)N2CCCc3ccccc32)c1	101% (inactive)	104% (inactive)	91.3% (inactive)	126% (inactive)	105% (inactive)	58.6	124% (inactive)	15% (inactive)	97.2% (inactive)	5% (inactive)	2.04% (inactive)	2.15% (inactive)	-1.7% (inactive)	105% (inactive)	0.18 (inactive)	24% (inactive)	-8.96% (inactive)
CN1CCN(C2=Nc3ccccc3Oc3ccc(Cl)cc32)CC1	101% (inactive)	115% (inactive)	111% (inactive)	79.8% (inactive)	100% (inactive)	61.6	223% (inactive)	4.52% (inactive)	112% (inactive)	-9% (inactive)	-6.79% (inactive)	-13.5% (inactive)	0.86% (inactive)	109% (inactive)	0.19 (inactive)	14% (inactive)	-0.82% (inactive)
COc1ccccc1CCn1cnc2c3cc(C)ccc3n(C)c2c1=O	100% (inactive)	106% (inactive)	105% (inactive)	108% (inactive)	98.8% (inactive)	56.6	138% (inactive)	-27.9% (inactive)	94.8% (inactive)	-1% (inactive)	-8.23% (inactive)	9.65% (inactive)	-3.34% (inactive)	101% (inactive)	-0.31 (inactive)	-9% (inactive)	-14.8% (inactive)
Cc1[nH]nc(-c2ccc(O)cc2O)c1Oc1ccccc1	106% (inactive)	100% (inactive)	114% (inactive)	93.3% (inactive)	103% (inactive)	61.9	53.1% (inactive)	4.73% (inactive)	95.8% (inactive)	1% (inactive)	-4.61% (inactive)	-10.9% (inactive)	-4.45% (inactive)	96.3% (inactive)	-0.32 (inactive)	3% (inactive)	8.06% (inactive)
O=c1c(-c2ccccc2)c(O)c2cccc3c2n1CCC3	99.7% (inactive)	104% (inactive)	95.7% (inactive)	132% (inactive)	103% (inactive)	61.2	186% (inactive)	1.44% (inactive)	108% (inactive)	-3% (inactive)	-27.7% (inactive)	-7.94% (inactive)	0.3% (inactive)	101% (inactive)	-0.09 (inactive)	1% (inactive)	-12.9% (inactive)
COc1ccc(NC(=O)C2CCCN2C(=O)OC(C)(C)C)cc1 (stereo not drawn)	102% (inactive)	102% (inactive)	100% (inactive)	92.3% (inactive)	99.9% (inactive)	69.5	107% (inactive)	2.55% (inactive)	53.3% (active)	0% (inactive)	-5.75% (inactive)	-4.29% (inactive)	-0.27% (inactive)	102% (inactive)	-0.38 (inactive)	8% (inactive)	-5.68% (inactive)
CC(C)NS(=O)(=O)c1ccc(OCC(=O)Nc2cccc(F)c2)cc1	101% (inactive)	98.7% (inactive)	106% (inactive)	89.3% (inactive)	92.4% (inactive)	59.7	143% (inactive)	-11.8% (inactive)	95.1% (inactive)	3% (inactive)	3.73% (inactive)	5.6% (inactive)	-2.45% (inactive)	98.5% (inactive)	0.22 (inactive)	7% (inactive)	-10.4% (inactive)
O=C(/C=C/c1ccco1)Nc1ccccc1C(=O)O	98.1% (inactive)	105% (inactive)	107% (inactive)	94.8% (inactive)	109% (inactive)	65.9	205% (inactive)	-31.9% (inactive)	124% (inactive)	11% (inactive)	5.64% (inactive)	-15.5% (inactive)	3.27% (inactive)	105% (inactive)	-0.3 (inactive)	-11% (inactive)	23.2% (inactive)
N#C/C(=C/c1ccccc1)C(=O)NCc1ccccc1	97.4% (inactive)	108% (inactive)	101% (inactive)	106% (inactive)	102% (inactive)	58	197% (inactive)	7.76% (inactive)	95.8% (inactive)	0% (inactive)	-0.74% (inactive)	8.66% (inactive)	-0.63% (inactive)	101% (inactive)	-0.06 (inactive)	3% (inactive)	-18.4% (inactive)
O=C(O)c1cc2cc(F)ccc2[nH]1	101% (inactive)	101% (inactive)	105% (inactive)	98.6% (inactive)	102% (inactive)	64.7	894% (inactive)	-15% (inactive)	113% (inactive)	3% (inactive)	0.15% (inactive)	8.62% (inactive)	1.32% (inactive)	97.2% (inactive)	-0.14 (inactive)	14% (inactive)	-1.71% (inactive)
CC12COC3(C(=O)Nc4ccc(F)cc4)CC1CCC32C (stereo not drawn)	94.2% (inactive)	126% (inactive)	107% (inactive)	73.7% (inactive)	85.9% (inactive)	65.7	157% (inactive)	8.4% (inactive)	99.2% (inactive)	1% (inactive)	-12.6% (inactive)	-2.28% (inactive)	-3.14% (inactive)	102% (inactive)	0.3 (inactive)	10% (inactive)	-1.64% (inactive)
COc1ccc(C2NC(C(=O)O)Cc3c2[nH]c2ccccc32)cc1CN1CCN(c2ccc(F)cc2)CC1 (stereo not drawn)	104% (inactive)	98.3% (inactive)	113% (inactive)	102% (inactive)	104% (inactive)	63.4	242% (inactive)	-0.45% (inactive)	94.5% (inactive)	-6% (inactive)	6.62% (inactive)	-4.95% (inactive)	2.85% (inactive)	102% (inactive)	-0.07 (inactive)	1% (inactive)	1.22% (inactive)
